Measurements as given in publication PMC5540273 (PLoS ONE, 2017).

The compounds below were run on PRKD1. Conditions: concentration: 1 μM, replicates: in singlicate; n = 1.
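Note: KINOMEscan kinase panel screen.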

Row | SMILES | %Inh [%]
1 | COc1cccc(C2=C(Nc3cc(Cl)c(O)c(Cl)c3)C(=O)NC2=O)c1 [SB-390767] | 0
2 | CN1c2ccc(-c3ccc(C(N)=O)cc3)cc2-c2[nH]ncc2S1(=O)=O | 17
3 | O=C(Nc1n[nH]c2nc(-c3ccco3)c(Br)cc12)C1CCN(Cc2ccccc2)C1.O=C(O)[C@H](O)[C@@H](O)C(=O)O (stereo not drawn) [SB-742034] | 14
4 | Cc1ccccc1-c1cc(-c2c[nH]nc2-c2ccccn2)ccn1 [GW680061] | 0
5 | O=C(Nc1n[nH]c2cc(-c3ccsc3)ccc12)C1CC1 [SB-732932] | 82
6 | Fc1ccc(-c2nc[nH]c2-c2ccncc2)cc1 [SB-217360] | 0
7 | CNCc1ccc2nc(NC(=O)c3ccc(C(C)(C)C)cc3)cn2c1 | 30
8 | Cc1ccc(NC(=O)Nc2ccc(Cl)cc2)cc1-c1ccc(C(=O)Nc2ccncc2)cc1 [GSK1398472] | 0
9 | CCCCc1nn2ncccc2c1-c1ccnc(NC2CC2)n1 [GW684374] | 0
10 | COc1ccc(-c2coc3ccc(-c4nnc(C)o4)cc23)cc1 | 20
11 | CS(=O)(=O)CCNCc1nc(-c2ccc3ncnc(Nc4ccc(OCc5ccccc5)c(Cl)c4)c3c2)cs1.Cl [GW582764] | 2
12 | CC[C@@H]1CO[C@H](C(=O)Nc2ccccc2)CN1c1cc(-c2ccc3c(N)n[nH]c3c2)nc(NC)n1 [GSK2376236] | 0
13 | COc1ccc(Nc2nccc(NCCNC(=O)Nc3cc(C)ccc3C)n2)cc1 [GSK1379899] | 0
14 | CC(=O)c1c(C)c2cnc(Nc3ccn(C)n3)nc2n(C2CCCC2)c1=O | 0
15 | COc1ccc(Nc2nccc(N3CCC(NC(=O)C(C)c4ccc(Cl)cc4)CC3)n2)cc1 (stereo not drawn) [GSK1379812] | 0
16 | CC(C)c1cc(-c2ccc3c(N)n[nH]c3c2)nc(N)n1 [GSK2250882] | 0
17 | COC(=O)c1cccc(NC(=O)NC2CCN(c3ccnc(Nc4ccc(F)cc4)n3)C2)c1 (stereo not drawn) [GSK1379725] | 1
18 | Fc1ccc(-c2nc3n(c2-c2ccncc2)CCS3)cc1 [GI98581] | 0

Row | SMILES | %Inh [%]
19 | COc1nccc(-c2c(-c3ccc(F)cc3)ncn2CCCN2CCOCC2)n1 [SB-282852] | 21
20 | CNc1nc(-c2ccc3c(N)n[nH]c3c2)cc(N2C[C@@H](C(=O)Nc3ccccc3)CC[C@H]2C)n1 [GSK2298859] | 0
21 | O=C1NC(=O)C(c2ccc(Cl)cc2)=C1Nc1ccc(O)cc1 [SB-340867] | 0
22 | Cl.Cl.Cl.N#Cc1ccc(CCNc2nccc(-c3cccc(CN4CCNCC4)c3)n2)cc1 [GSK2137462] | 1
23 | Cc1nccc(-c2c(-c3ccc(F)cc3)ncn2CCCN2CCOCC2)n1.Cl [SB-282975] | 25
24 | Cc1ccc(NC(=O)Nc2ccccc2)cc1-c1ccc(C(=O)Nc2ccncc2)cc1 [GSK1398471] | 20
25 | Cn1cnc2c(N)ncnc21 [SKF-97623] | 52
26 | Cn1cncc1-c1cc2c(Nc3ccc(OCc4ccccc4)cc3)ncnc2cn1 [GW281179] | 0
27 | Nc1cccc(-c2ccc3c(N)n[nH]c3c2)n1 [GSK2192730] | 0
28 | Cc1c(Cn2c(C)c(C)n3c(=O)cc(N4CCOCC4)nc23)cccc1C(F)(F)F [GSK2328680] | 0
29 | Cc1ccc(-c2nc(Nc3ccncc3)c3ccccc3n2)s1 [GSK189015] | 18
30 | CCn1c(-c2c(N)noc2C)nc2cnccc21 [SB-737856] | 1
31 | CS(=O)(=O)CCNCc1nc(-c2ccc3ncnc(Nc4ccc5c(cnn5Cc5ccccc5)c4)c3c2)cs1.Cl.Cl [GW569716] | 4
32 | COc1ccc(Nc2nccc(-c3ccc(NC(=O)c4cc5cc(F)ccc5[nH]4)cc3)n2)cc1 [GSK1229496] | 0
33 | COc1cc2ncnc(Nc3cccc(Br)c3)c2cc1OC.Cl [GI230329] | 0
34 | COc1ccc(CSc2nnc(-c3ccc4nccn4c3)o2)cc1C(F)(F)F | 0
35 | CC(=O)c1cccc(NC(=O)NC2CCN(c3ccnc(Nc4ccc(F)cc4)n3)C2)c1 (stereo not drawn) [GSK1379710] | 0
36 | CCc1ccc(-c2ccc3c(c2)-c2n[nH]cc2S(=O)(=O)N3C)cc1 | 14

What follows are compounds tested on PRKD2. Conditions: concentration: 1 μM, replicates: in singlicate; n = 1.

Row | SMILES | %Inh [%]
37 | COc1cccc(C2=C(Nc3cc(Cl)c(O)c(Cl)c3)C(=O)NC2=O)c1 [SB-390767] | 0
38 | CN1c2ccc(-c3ccc(C(N)=O)cc3)cc2-c2[nH]ncc2S1(=O)=O | 80
39 | O=C(Nc1n[nH]c2nc(-c3ccco3)c(Br)cc12)C1CCN(Cc2ccccc2)C1.O=C(O)[C@H](O)[C@@H](O)C(=O)O (stereo not drawn) [SB-742034] | 0
40 | Cc1ccccc1-c1cc(-c2c[nH]nc2-c2ccccn2)ccn1 [GW680061] | 0
41 | O=C(Nc1n[nH]c2cc(-c3ccsc3)ccc12)C1CC1 [SB-732932] | 0
42 | Fc1ccc(-c2nc[nH]c2-c2ccncc2)cc1 [SB-217360] | 0
43 | CNCc1ccc2nc(NC(=O)c3ccc(C(C)(C)C)cc3)cn2c1 | 2
44 | Cc1ccc(NC(=O)Nc2ccc(Cl)cc2)cc1-c1ccc(C(=O)Nc2ccncc2)cc1 [GSK1398472] | 0
45 | CCCCc1nn2ncccc2c1-c1ccnc(NC2CC2)n1 [GW684374] | 0
46 | COc1ccc(-c2coc3ccc(-c4nnc(C)o4)cc23)cc1 | 0
47 | CS(=O)(=O)CCNCc1nc(-c2ccc3ncnc(Nc4ccc(OCc5ccccc5)c(Cl)c4)c3c2)cs1.Cl [GW582764] | 0
48 | CC[C@@H]1CO[C@H](C(=O)Nc2ccccc2)CN1c1cc(-c2ccc3c(N)n[nH]c3c2)nc(NC)n1 [GSK2376236] | 12
49 | COc1ccc(Nc2nccc(NCCNC(=O)Nc3cc(C)ccc3C)n2)cc1 [GSK1379899] | 0
50 | CC(=O)c1c(C)c2cnc(Nc3ccn(C)n3)nc2n(C2CCCC2)c1=O | 0
51 | COc1ccc(Nc2nccc(N3CCC(NC(=O)C(C)c4ccc(Cl)cc4)CC3)n2)cc1 (stereo not drawn) [GSK1379812] | 16
52 | CC(C)c1cc(-c2ccc3c(N)n[nH]c3c2)nc(N)n1 [GSK2250882] | 0
53 | COC(=O)c1cccc(NC(=O)NC2CCN(c3ccnc(Nc4ccc(F)cc4)n3)C2)c1 (stereo not drawn) [GSK1379725] | 1
54 | Fc1ccc(-c2nc3n(c2-c2ccncc2)CCS3)cc1 [GI98581] | 6

Row | SMILES | %Inh [%]
55 | COc1nccc(-c2c(-c3ccc(F)cc3)ncn2CCCN2CCOCC2)n1 [SB-282852] | 6
56 | CNc1nc(-c2ccc3c(N)n[nH]c3c2)cc(N2C[C@@H](C(=O)Nc3ccccc3)CC[C@H]2C)n1 [GSK2298859] | 20
57 | O=C1NC(=O)C(c2ccc(Cl)cc2)=C1Nc1ccc(O)cc1 [SB-340867] | 19
58 | Cl.Cl.Cl.N#Cc1ccc(CCNc2nccc(-c3cccc(CN4CCNCC4)c3)n2)cc1 [GSK2137462] | 13
59 | Cc1nccc(-c2c(-c3ccc(F)cc3)ncn2CCCN2CCOCC2)n1.Cl [SB-282975] | 2
60 | Cc1ccc(NC(=O)Nc2ccccc2)cc1-c1ccc(C(=O)Nc2ccncc2)cc1 [GSK1398471] | 15
61 | Cn1cnc2c(N)ncnc21 [SKF-97623] | 1
62 | Cn1cncc1-c1cc2c(Nc3ccc(OCc4ccccc4)cc3)ncnc2cn1 [GW281179] | 2
63 | Nc1cccc(-c2ccc3c(N)n[nH]c3c2)n1 [GSK2192730] | 0
64 | Cc1c(Cn2c(C)c(C)n3c(=O)cc(N4CCOCC4)nc23)cccc1C(F)(F)F [GSK2328680] | 18
65 | Cc1ccc(-c2nc(Nc3ccncc3)c3ccccc3n2)s1 [GSK189015] | 14
66 | CCn1c(-c2c(N)noc2C)nc2cnccc21 [SB-737856] | 11
67 | CS(=O)(=O)CCNCc1nc(-c2ccc3ncnc(Nc4ccc5c(cnn5Cc5ccccc5)c4)c3c2)cs1.Cl.Cl [GW569716] | 0
68 | COc1ccc(Nc2nccc(-c3ccc(NC(=O)c4cc5cc(F)ccc5[nH]4)cc3)n2)cc1 [GSK1229496] | 0
69 | COc1cc2ncnc(Nc3cccc(Br)c3)c2cc1OC.Cl [GI230329] | 6
70 | COc1ccc(CSc2nnc(-c3ccc4nccn4c3)o2)cc1C(F)(F)F | 5
71 | CC(=O)c1cccc(NC(=O)NC2CCN(c3ccnc(Nc4ccc(F)cc4)n3)C2)c1 (stereo not drawn) [GSK1379710] | 10
72 | CCc1ccc(-c2ccc3c(c2)-c2n[nH]cc2S(=O)(=O)N3C)cc1 | 16
